This passage reports Potency results from PubChem BioAssay (NCATS).

Results filed as inconclusive are left out. Where a call stands in place of a potency, no number is given. Calls of active or inactive are those of the source. The call rests on the fitted dose curve; in most records, active means well fitted curve in the direction sought with a large enough effect; inconclusive means small, poorly fitted or top-dose-only effect, or another doubt; inactive means no such curve, though single readings can be large; an effect the other way counts as inactive or inconclusive.

Assay [1] concerns the target Aldehyde dehydrogenase, mitochondrial (Homo sapiens) (UniProt P05091). Kind of assay: qHTS for Inhibitors of the Aldehyde Dehydrogenase Family (ALDH2) Primary screen (AID 2061308; further: nearly all actives have a fitted effect of over 55% in size). (In general: Quantitative high-throughput screening tests each substance at several concentrations.)
Assay [2] has as its target Retinaldehyde dehydrogenase 3 (Homo sapiens) (UniProt P47895). Kind of assay: qHTS for Inhibitors of the Aldehyde Dehydrogenase Family (ALDH1A3) Primary screen (AID 2061315).

In the case of `S=C(NCCCNc1ccc(Br)cn1)NCCCc1cnc[nH]1`, the Potency entry in assay [1] and in assay [2] was “inactive” each time.
In the case of `O=C(OCC#CCSc1nnc(-c2cccc3ccccc23)o1)c1ccc(OC(F)F)cc1`, the Potency result in assay [1] and in assay [2] was “inactive” throughout.
On to `CCN(CC)CCCC(C)n1c(-c2ccccc2)nc2c(NCc3ccccc3)nc(C)nc21` (stereo not given), for which the Potency entry in assay [1] and in assay [2] was “inactive” throughout.
With `Brc1cnc2nc(SCc3cccnc3)[nH]c2c1`, the Potency result in assay [1] and in assay [2] was “inactive” in each case.
With `COc1cccc(C2c3c(ncn(-c4ccc(C)cc4)c3=N)Oc3ccc4ccccc4c32)c1` (stereo not given), the Potency entry in assay [1] and in assay [2] was “inactive” in each case.
For `CCOC(=O)C1CCN(C(=O)C(C)(C)NC(=O)Nc2cccc(OC)c2)CC1`, the Potency result in assay [1] and in assay [2] was “inactive” each time.
Consider `CN(C)CCOC(C)(c1ccccc1)c1ccc(Cl)cc1` (stereo not given), for which the Potency entry in assay [1] and in assay [2] was “inactive” each time.
On to `C[C@@H](NC(c1ccc(F)cc1)c1ccc2cccnc2c1O)c1ccccc1` (stereo not given in full), for which the Potency entry in assay [1] and in assay [2] was “inactive” each time.
For `CC(C)(C)OC(=O)NCCOCCOCCOc1cccc(-n2ncc3c2CCCC3NC(=O)c2ccccn2)c1` (stereo not given), the Potency result in assay [1] and in assay [2] was “inactive” in each case.
As for `Cc1cccc(S(=O)(=O)Nc2cnccc2C(=O)Nc2nc(-c3ccccc3)cs2)c1`, the Potency result in assay [1] and in assay [2] was “inactive” each time.
Regarding `O=C(N/C=C/c1ccccc1)c1cccc([S+](=O)([O-])Nc2ccccc2F)c1`, the Potency result in assay [1] and in assay [2] was “inactive” throughout.
Regarding `Cc1cc(N[S+](=O)([O-])c2ccc(NC(=O)Cc3ccc4c(c3)OCCO4)cc2)no1`, the Potency result in assay [1] and in assay [2] was “inactive” throughout.
Take `Cc1cccc(CNc2ccnc(-c3ccccc3F)n2)c1`: the Potency result in assay [1] and in assay [2] was “inactive” throughout.
In the case of `Oc1cccc2cc(-c3ccncc3)cnc12`, the Potency result in assay [1] and in assay [2] was “inactive” throughout.
For `COc1cccc(C2C(C#N)=C(NC(=O)CCc3ccccc3)Oc3ccc4ccccc4c32)c1` (stereo not given), the Potency entry in assay [1] and in assay [2] was “inactive” in each case.
